Measurements as given in PubChem BioAssay (NCATS).
Records with an inconclusive call do not appear. A call without a number means that no potency is given here. Calls of active or inactive are those of the source. Unless noted, the call rests on the fitted dose curve; in most records, active means well fitted curve in the direction sought with a large enough effect; inconclusive means small, poorly fitted or top-dose-only effect, or another doubt; inactive means no such curve, though single readings can be large; an effect the other way counts as inactive or inconclusive.

Key:
[1] = molecular target: Glucocorticoid receptor (Homo sapiens) (UniProt P04150); assay: GR-GFP Redistribution (AID 450;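 active means compounds whose dose series gives a full or clear partial fitted curve of increased nuclear translocation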; further: potency means the concentration at half of the fitted maximal effect); conditions: U2OS GR-GFP nuclear translocation, laser cytometry, 2 h
[2] = molecular target: Glucocorticoid receptor (Homo sapiens) (UniProt P04150); assay: GR-EFC Redistribution (AID 451; calls by dose curve; further: potency means the concentration at half of the fitted maximal effect); conditions: CHO-K1 GR-EFC translocation, beta-gal luminescence, 2 h
In short: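 CHO-K1 cells expressing nuclear EA and GR-ED fragments of b-gal; compounds titrated up to 46 uM final, 2 h at 37 C. GR nuclear translocation read as complemented b-gal luminescence after 1 h RT detection.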

[3] = molecular target: Mitogen-activated protein kinase 10 (Mus musculus) (UniProt Q61831); assay: JNK3 AlphaScreen Assay (AID 530; active means well fitted curve in either direction with a large enough effect, not every such curve was filed as active;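 further: kinase came from lysate of stimulated human HepG2 cells; signal reports phosphorylation of biotinylated GST-cJun 1-79 at Ser73 with 10 µM ATP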); conditions: JNK3 lysate, c-Jun phosphorylation; series mostly up to 57.1 µM
In short: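 Activity was read by AlphaScreen after JNK3-containing HepG2 lysate (cytokine pre-activated) phosphorylated biotinylated GST-cJun with 10 uM ATP at room temperature. Phospho-Ser73 cJun antibody with Protein-A acceptor beads provided detection.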

[4] = molecular target: Cytochrome P450 2C9 (Homo sapiens) (UniProt P11712); assay: qHTS Assay for Inhibitors and Substrates of Cytochrome P450 2C9 (AID 883); conditions: recombinant CYP2C9, luciferin-H luminescence, 60 min; series mostly up to 57.1 µM; further: nearly all actives have a fitted effect of over 60% in size
In short: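 10nM CYP2C9 + 100uM Luciferin-H (=KM), 25mM KPO4; cpd 10 min 37C; NADPH regen, 60 min 37C; stop/detect with P450 Glo-Buffer 20 min; luminescence. Norm. to 57uM sulphaphenazole as full inhibition.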

[5] = molecular target: Cytochrome P450 2D6 (Homo sapiens) (UniProt P10635); assay: qHTS Assay for Inhibitors and Substrates of Cytochrome P450 2D6 (AID 891); conditions: recombinant CYP2D6, luciferin-ME EGE luminescence; series mostly up to 57.1 µM; further: potency means the concentration at half of the fitted maximal effect; nearly all actives have a fitted effect of over 60% in size
In short: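 Luminescent read-out of luciferin formed by 5 nM human CYP2D6 demethylating 30 uM Luciferin-ME EGE (Km level) over 60 min at room temperature after NADPH regeneration addition. Data normalized to full inhibition by 1.43 uM quinidine.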

[6] = molecular target: Cytochrome P450 2C19 (Homo sapiens) (UniProt P33261); assay: qHTS Assay for Inhibitors and Substrates of Cytochrome P450 2C19 (AID 899); conditions: recombinant CYP2C19, luciferin-H EGE luminescence; series mostly up to 57.1 µM; further: nearly all actives have a fitted effect of over 60% in size
In short: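 Luminescent read-out of luciferin formed from Luciferin-H EGE (10uM, equal to KM). Enzyme 5nM in 50mM KPO4; compound added, 10 min at 37C, then NADPH regenerating system for 60 min at 37C. Full inhibition defined by 57uM ketoconazole.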

[7] = qHTS Assay for Lipid Storage Modulators (AID 1519; calls by dose curve); conditions: Drosophila S3 cells, BODIPY lipid droplet/cell ratio, laser cytometry, cells loaded with oleic acid; for activity change, negative = inhibition: at 57.5 µM (top of the series)
In short: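 Cells seeded at 5,000 per well were treated with compounds over a concentration series and loaded with oleic acid (400 uM, as added). Lipid droplet fluorescence (488 nm excitation, 500-530 nm channel) was read by laser-scanning cytometry and normalized to 20 uM Triacsin C.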

[8] = molecular target: Ubiquitin carboxyl-terminal hydrolase 1 (Homo sapiens) (UniProt O94782); assay: Inhibitors of USP1/UAF1: Pilot qHTS (AID 504865); conditions: purified USP1/UAF1, Ub-rhodamine cleavage fluorescence; series mostly up to 114 µM;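 further: rhodamine fluorescence freed from ubiquitin-rhodamine substrate followed over time; top concentration of the series differs between compounds; nearly all actives have a fitted effect of over 35% in size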
In short: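 Enzyme-free wells gave the negative control, while test wells held 1nM USP1/UAF1 preincubated with compound for 15 min at room temperature. Ub-Rho at 150nM final started the reaction, and fluorescence at 480/540 nm was recorded kinetically.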

[9] = molecular target: DNA dC->dU-editing enzyme APOBEC-3G (Homo sapiens) (UniProt Q9HC16); assay: qHTS for inhibitors of Vif-A3G interactions: Validation (AID 588379); conditions: Vif-A3G protein interaction assay; series mostly up to 46.1 µM
In short: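 Yellow fluorescence (Ex 488, Em 500-530) of Vif-coexpressing HeLa A3G-eYFP cells, scanned by Acumen cytometer, reports blocked A3G degradation. Cells plated at 700/well overnight at 37 deg C before compound addition, then a further overnight compound incubation at 37 deg C.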

[10] = system: Zika virus NS2B-NS3 protease; assay: Primary screen GU AMC qHTS for Zika virus inhibitors (AID 1347154); conditions: Zika NS2B-NS3 unlinked protease, AMC fluorogenic substrate; series mostly up to 54.1 µM; further: nearly all actives have a fitted effect of over 70% in size
In short: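 Unlinked Zika NS2B hydrophilic domain–NS3 protease complex at 25 nM in 10 mM Tris-HCl pH 8.0, 0.01% Tween 20, with an AMC peptide substrate. Fluorescence change (340/450 nm) over 15 min at room temperature, normalized to controls, fitted to 4-parameter Hill.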

[11] = molecular target: 3',5'-cyclic-AMP phosphodiesterase 4B (Homo sapiens) (UniProt Q07343); assay: qHTS Assay for Inhibitors of PDE-IV (AID 607; active means well fitted activation curve with a large enough effect in the main read-out, with a control signal flat, not every such curve was filed as active); conditions: HEK293 ACTOne CNG channel cells, membrane potential fluorescence; series mostly up to 22.9 µM
In short: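 Cell-based read-out of cAMP via a modified cyclic nucleotide-gated channel and membrane potential dye (535/590 nm) in HEK293 cells expressing PDE4 endogenously. Compounds tested up to 22.9 uM final; 100 uM RO 20-1724 reference.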

[12] = molecular target: Cytochrome P450 1A2 (Homo sapiens) (UniProt P05177); assay: p450-cyp1a2 (AID 410; calls by dose curve; further: potency means the concentration at half of the fitted maximal effect); conditions: recombinant CYP1A2, luciferin-ME demethylation, luminescence; series mostly up to 57 µM
In short: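 O-Demethylation of luciferin 6' methyl ether by human CYP1A2 is monitored as luciferase luminescence. Substrate sits at Km (100uM); enzyme is 20nM. Values are scaled to 57 uM furafylline as maximal inhibition.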

[13] = molecular target: Cytochrome P450 3A4 (Homo sapiens) (UniProt P08684); assay: qHTS Assay for Inhibitors and Substrates of Cytochrome P450 3A4 (AID 884); conditions: recombinant CYP3A4, Luciferin-PPXE luminescence; series mostly up to 57.1 µM; further: potency means the concentration at half of the fitted maximal effect; nearly all actives have a fitted effect of over 50% in size
In short: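 Luminescent readout of luciferin produced by CYP3A4 (20 nM) dealkylation of Luciferin-PPXE, 25 uM (its KM). NADPH-driven reaction ran 60 min at RT after 10 min compound preincubation; data scaled to 57 uM ketoconazole as 100% inhibition.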

[14] = molecular target: Cytochrome P450 3A4 (Homo sapiens) (UniProt P08684); assay: qHTS Assay for Activators of Cytochrome P450 3A4 (AID 885); conditions: recombinant CYP3A4, Luciferin-PPXE luminescence, 60 min; series mostly up to 57.1 µM; further: nearly all actives have a fitted effect of over 65% in size
In short: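 Luminescent readout of luciferin formed from 25 uM Luciferin-PPXE (KM level) by 20 nM CYP3A4 in 200 mM KPO4, with 60 min NADPH-driven reaction at room temperature after 10 min compound exposure. Ketoconazole (57 uM) defined 100% inhibition.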

[15] = measured here: cell count channel max response
[16] = measured here: lipid channel max response

Chain of Glucocorticoid receptor (Homo sapiens) (P04150 whole entry, looked up, the tested form may be a part): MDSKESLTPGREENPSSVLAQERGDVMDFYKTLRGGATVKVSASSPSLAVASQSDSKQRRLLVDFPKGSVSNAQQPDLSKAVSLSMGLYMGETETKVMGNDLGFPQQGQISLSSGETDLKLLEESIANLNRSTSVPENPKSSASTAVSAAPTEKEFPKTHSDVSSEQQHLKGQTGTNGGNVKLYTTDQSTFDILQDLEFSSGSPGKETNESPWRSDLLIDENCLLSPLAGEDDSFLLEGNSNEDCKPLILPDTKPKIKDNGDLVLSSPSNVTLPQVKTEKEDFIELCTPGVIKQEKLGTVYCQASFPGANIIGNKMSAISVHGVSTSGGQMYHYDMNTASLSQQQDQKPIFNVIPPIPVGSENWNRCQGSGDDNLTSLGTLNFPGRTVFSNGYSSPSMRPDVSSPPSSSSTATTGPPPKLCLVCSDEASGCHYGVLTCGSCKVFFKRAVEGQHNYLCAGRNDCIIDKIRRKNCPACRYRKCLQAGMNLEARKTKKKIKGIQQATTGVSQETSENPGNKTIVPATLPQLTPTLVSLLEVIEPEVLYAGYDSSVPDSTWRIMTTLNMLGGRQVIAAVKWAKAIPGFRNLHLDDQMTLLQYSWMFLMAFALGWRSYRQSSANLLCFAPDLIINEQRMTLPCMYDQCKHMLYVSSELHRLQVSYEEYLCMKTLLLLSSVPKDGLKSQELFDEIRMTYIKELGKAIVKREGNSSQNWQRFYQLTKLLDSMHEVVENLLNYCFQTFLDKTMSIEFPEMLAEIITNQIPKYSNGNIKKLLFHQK
Chain of Ubiquitin carboxyl-terminal hydrolase 1 (Homo sapiens) (O94782 whole entry, looked up): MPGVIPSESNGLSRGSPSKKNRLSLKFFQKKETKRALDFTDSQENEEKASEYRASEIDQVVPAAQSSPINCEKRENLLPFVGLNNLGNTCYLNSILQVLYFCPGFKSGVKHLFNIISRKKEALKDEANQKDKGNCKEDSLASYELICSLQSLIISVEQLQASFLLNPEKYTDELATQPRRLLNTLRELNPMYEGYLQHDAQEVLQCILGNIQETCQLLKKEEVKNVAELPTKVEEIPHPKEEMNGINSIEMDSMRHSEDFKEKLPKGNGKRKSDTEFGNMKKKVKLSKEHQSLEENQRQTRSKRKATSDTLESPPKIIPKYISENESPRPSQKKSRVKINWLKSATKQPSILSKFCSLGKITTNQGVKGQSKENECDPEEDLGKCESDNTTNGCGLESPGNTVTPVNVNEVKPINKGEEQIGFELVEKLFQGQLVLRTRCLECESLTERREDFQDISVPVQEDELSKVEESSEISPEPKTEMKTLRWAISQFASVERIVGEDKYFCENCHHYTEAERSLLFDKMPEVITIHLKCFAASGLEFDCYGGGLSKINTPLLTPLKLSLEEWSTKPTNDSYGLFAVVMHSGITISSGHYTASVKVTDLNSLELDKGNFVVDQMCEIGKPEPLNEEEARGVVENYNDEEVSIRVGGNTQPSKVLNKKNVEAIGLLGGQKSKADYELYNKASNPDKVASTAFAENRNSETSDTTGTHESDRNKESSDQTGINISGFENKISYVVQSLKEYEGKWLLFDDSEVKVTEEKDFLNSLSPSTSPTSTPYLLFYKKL
Chain of DNA dC->dU-editing enzyme APOBEC-3G (Homo sapiens) (Q9HC16 whole entry, looked up): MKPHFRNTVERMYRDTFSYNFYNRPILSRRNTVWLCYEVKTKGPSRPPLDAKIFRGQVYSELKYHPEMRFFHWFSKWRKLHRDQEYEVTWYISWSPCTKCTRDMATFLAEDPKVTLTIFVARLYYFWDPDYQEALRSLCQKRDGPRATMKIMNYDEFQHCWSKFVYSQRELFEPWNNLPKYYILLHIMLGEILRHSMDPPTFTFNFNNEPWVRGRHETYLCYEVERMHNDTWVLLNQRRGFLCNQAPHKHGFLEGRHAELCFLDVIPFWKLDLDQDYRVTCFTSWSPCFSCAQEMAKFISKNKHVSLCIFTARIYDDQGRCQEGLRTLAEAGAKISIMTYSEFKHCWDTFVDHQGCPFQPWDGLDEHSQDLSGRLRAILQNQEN
Chain of Cytochrome P450 3A4 (Homo sapiens) (P08684 whole entry, looked up): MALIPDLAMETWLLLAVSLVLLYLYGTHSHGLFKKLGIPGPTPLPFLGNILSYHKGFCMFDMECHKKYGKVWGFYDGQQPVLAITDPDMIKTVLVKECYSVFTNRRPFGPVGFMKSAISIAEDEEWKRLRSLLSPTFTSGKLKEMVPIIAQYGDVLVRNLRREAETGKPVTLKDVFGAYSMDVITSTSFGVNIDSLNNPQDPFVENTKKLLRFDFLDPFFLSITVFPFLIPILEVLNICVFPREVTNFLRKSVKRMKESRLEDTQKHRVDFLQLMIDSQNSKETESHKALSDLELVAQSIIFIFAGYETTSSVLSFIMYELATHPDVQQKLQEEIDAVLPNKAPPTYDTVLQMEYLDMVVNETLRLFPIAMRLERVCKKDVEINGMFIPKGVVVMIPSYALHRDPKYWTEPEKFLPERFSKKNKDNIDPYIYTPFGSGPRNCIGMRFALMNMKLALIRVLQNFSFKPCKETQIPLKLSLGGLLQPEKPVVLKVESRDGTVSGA
Chain of Cytochrome P450 2C19 (Homo sapiens) (P33261 whole entry, looked up): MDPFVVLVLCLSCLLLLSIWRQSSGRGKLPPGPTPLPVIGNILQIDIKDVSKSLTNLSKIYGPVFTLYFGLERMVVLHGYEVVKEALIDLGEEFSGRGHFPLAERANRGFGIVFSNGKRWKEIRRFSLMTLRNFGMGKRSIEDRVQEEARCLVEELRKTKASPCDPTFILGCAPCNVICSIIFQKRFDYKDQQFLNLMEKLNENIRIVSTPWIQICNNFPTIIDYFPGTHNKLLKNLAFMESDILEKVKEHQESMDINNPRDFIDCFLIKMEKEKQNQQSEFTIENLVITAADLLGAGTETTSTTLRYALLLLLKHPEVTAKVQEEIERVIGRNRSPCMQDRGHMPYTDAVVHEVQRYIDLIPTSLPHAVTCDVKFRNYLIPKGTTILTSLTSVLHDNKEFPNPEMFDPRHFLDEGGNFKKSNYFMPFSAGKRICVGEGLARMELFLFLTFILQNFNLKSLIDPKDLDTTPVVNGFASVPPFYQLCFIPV
Chain of 3',5'-cyclic-AMP phosphodiesterase 4B (Homo sapiens) (Q07343 whole entry, looked up): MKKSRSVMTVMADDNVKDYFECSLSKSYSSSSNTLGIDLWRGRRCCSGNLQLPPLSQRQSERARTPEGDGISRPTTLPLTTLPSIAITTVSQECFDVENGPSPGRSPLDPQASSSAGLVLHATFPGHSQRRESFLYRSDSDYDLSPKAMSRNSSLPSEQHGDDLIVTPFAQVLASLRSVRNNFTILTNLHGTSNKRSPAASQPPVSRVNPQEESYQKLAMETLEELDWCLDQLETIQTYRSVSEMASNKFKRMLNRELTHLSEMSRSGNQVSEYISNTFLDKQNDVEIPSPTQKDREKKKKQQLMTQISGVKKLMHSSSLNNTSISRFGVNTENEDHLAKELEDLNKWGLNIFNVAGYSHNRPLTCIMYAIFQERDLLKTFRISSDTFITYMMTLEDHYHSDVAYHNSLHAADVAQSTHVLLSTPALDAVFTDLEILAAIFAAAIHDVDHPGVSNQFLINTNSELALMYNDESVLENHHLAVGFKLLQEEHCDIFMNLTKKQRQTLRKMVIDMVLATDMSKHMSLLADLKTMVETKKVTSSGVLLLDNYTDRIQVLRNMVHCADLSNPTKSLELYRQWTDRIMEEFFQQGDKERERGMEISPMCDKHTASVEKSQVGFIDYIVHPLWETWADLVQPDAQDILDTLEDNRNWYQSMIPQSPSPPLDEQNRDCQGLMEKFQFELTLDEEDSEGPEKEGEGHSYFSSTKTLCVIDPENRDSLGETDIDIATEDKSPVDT
Chain of Cytochrome P450 2D6 (Homo sapiens) (P10635 whole entry, looked up): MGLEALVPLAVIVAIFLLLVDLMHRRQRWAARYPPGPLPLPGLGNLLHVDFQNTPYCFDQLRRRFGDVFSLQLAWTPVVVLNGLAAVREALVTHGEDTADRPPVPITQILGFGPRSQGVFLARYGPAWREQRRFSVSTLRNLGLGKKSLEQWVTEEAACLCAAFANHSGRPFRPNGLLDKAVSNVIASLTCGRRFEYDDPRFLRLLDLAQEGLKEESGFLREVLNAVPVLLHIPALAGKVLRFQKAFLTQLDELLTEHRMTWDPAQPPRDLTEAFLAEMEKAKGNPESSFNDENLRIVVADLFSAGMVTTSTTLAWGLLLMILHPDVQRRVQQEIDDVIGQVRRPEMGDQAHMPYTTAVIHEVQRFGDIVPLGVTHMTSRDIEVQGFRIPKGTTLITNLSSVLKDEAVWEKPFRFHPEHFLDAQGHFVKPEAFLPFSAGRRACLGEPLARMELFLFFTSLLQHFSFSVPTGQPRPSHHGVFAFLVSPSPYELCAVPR
Chain of Cytochrome P450 1A2 (Homo sapiens) (P05177 whole entry, looked up): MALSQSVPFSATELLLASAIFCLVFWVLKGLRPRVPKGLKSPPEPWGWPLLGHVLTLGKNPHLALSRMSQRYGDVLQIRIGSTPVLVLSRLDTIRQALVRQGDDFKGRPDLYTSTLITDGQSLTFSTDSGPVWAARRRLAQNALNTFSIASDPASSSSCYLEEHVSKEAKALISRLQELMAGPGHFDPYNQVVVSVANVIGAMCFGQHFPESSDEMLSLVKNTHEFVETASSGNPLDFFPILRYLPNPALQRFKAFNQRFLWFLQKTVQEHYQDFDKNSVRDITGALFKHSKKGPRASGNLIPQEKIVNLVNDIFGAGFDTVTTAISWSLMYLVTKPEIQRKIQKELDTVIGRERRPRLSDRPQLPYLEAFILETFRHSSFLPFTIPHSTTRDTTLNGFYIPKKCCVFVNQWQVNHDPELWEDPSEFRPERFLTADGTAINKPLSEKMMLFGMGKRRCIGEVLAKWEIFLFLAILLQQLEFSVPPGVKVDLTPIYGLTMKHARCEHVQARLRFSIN

For `CN(C)CCCSc1ccccc1NC(=O)/C=C\c1ccccc1`, which Potency [1] is on record?
The Potency was > 46 µM (inactive).

And the Potency [2]?
Its Potency is > 46 µM (inactive).

What about the Potency [3] of the same compound?
The Potency was “inactive”.

And the Potency [4]?
Its Potency is “inactive”.

And the Potency [5]?
Its Potency is 0.316 µM (active).

And the Potency [6]?
The Potency was “inactive”.

And the activity change, negative = inhibition [7]?
The activity change, negative = inhibition was 4.73% (inactive).

What about the max response [7, 15] of the same compound?
The max response was 14.3%.

What about the max response [7, 16] of the same compound?
Its max response is 23.1%.

And the Potency [8]?
The Potency was “inactive”.

And the Potency [9]?
Its Potency is “inactive”.

And the Potency [10]?
Its Potency is “inactive”.

Which Potency [1] does the source give for `N#Cc1ccccc1OC[C@H](O)CNCCNC(=O)Nc1ccccc1` here?
Its Potency is > 46 µM (inactive).

And the Potency [2]?
The Potency was > 46 µM (inactive).

What about the Potency [3] of the same compound?
The Potency was “inactive”.

What about the Potency [11] of the same compound?
Its Potency is “inactive”.

What about the activity change, negative = inhibition [7] of the same compound?
Its activity change, negative = inhibition is 0.479% (inactive).

What about the max response [7, 15] of the same compound?
The max response was 6.59%.

What about the max response [7, 16] of the same compound?
Its max response is 10.2%.

And the Potency [8]?
Its Potency is “inactive”.

And the Potency [9]?
The Potency was “inactive”.

What about the Potency [10] of the same compound?
Its Potency is “inactive”.

For `CCC(C)(C)N=C(NC#N)Nc1cccnc1`, which Potency [12] is on record?
Its Potency is 12.6 µM (active).

What about the Potency [1] of the same compound?
The Potency was > 46 µM (inactive).

And the Potency [2]?
Its Potency is > 46 µM (inactive).

And the Potency [3]?
Its Potency is “inactive”.

And the Potency [13]?
The Potency was 5.01 µM (active).

What about the Potency [14] of the same compound?
The Potency was “inactive”.

And the Potency [8]?
Its Potency is “inactive”.

And the Potency [9]?
Its Potency is “inactive”.

And the Potency [10]?
Its Potency is “inactive”.
